Data from PubChem BioAssay AID493036 (Sanford-Burnham Center for Chemical Genomics, 2011).
The campaign covered roughly 330,000 compounds. About 560 (0.17%) were called active.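 How the source made its calls: active means activation at or above 40% of the spot to cytoplasm intensity ratio, with at least 20 cells analyzed; inconclusive means wells under 20 cells, flagged as cytotoxic or low count; inactive means the rest.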 What follows is part of a selection rich in actives, with near analogues and random picks from the rest.

Experiments:
[1] = NTR1-driven beta-arrestin-GFP spot formation – imaging, U2OS cells, high content, primary screen (AID 493036); settings: agonist mode, measured here: cell count, cytotoxicity flag, at 20 µM;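 on activation: 0% = DMSO without peptide and 100% = 100 nM NTR1 peptide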
[2] = biological target: Neurotensin receptor type 1 (Homo sapiens) (UniProt P30989); test: as above; settings: agonist mode, at 20 µM, stronger effect = higher value
Chain of Neurotensin receptor type 1 (Homo sapiens) (P30989 whole entry, looked up): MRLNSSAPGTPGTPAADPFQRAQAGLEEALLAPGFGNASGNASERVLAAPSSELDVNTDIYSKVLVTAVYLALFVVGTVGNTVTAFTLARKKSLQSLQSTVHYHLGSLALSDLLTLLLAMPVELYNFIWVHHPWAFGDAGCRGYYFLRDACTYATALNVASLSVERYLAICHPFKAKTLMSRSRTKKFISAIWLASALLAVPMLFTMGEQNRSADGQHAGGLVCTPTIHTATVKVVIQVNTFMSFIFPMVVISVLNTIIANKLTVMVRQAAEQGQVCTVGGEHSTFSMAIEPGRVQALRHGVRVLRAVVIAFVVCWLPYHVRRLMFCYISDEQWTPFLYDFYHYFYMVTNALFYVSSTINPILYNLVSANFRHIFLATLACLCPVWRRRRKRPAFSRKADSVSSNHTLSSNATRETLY

Structure (SMILES)	cell count [1] [cells]	activation [2]
N#CCSc1nc2c(c(=O)n1Cc1ccccc1)C1(CCCC1)Cc1ccccc1-2	47	3.2% (inactive)
O=C(O)C1CCN(C(=O)OCc2ccccc2)CC1	88	-0.7% (inactive)
Cc1cc(C)n(CCNS(=O)(=O)c2ccc(Cl)cc2)n1	44	1.1% (inactive)
COc1ccc(Cc2nnc(N/N=C/c3ccccc3O)[nH]c2=O)cc1OC	65	0% (inactive)
O=C(N/N=C/c1ccc(Cl)cc1)c1nc2ccc([N+](=O)[O-])cc2c(=O)[nH]1	101	-0.7% (inactive)
Cc1cc(C)cc(N(CC(=O)N2CC=C(c3ccccc3)CC2)S(=O)(=O)c2c(C)noc2C)c1	52	3.3% (inactive)
CNC[C@H](CC1CCCCC1)NC[C@H](NCCC1CCCC1)[C@H](C)O	59	4.7% (inactive)
Cc1nnc(SCC(=O)N2c3ccccc3C(C)(c3ccc(Cl)cc3)CC2(C)C)s1 (stereo unspecified)	47	8.5% (inactive)
CC(Oc1ccccc1)C(=O)Nc1oc(-c2ccco2)c(-c2ccco2)c1C#N (stereo unspecified)	69	-1.6% (inactive)
CCC1(CC)C(=O)C2=C3C1[C@H](C(=O)OC)C=C(C(=O)OC)C[C@H]3[C@H]1C(=O)N(Cc3ccccc3)C(=O)[C@H]1[C@H]2C (stereo partly specified)	56	4.6% (inactive)
COc1ccc(S(=O)(=O)N2CCCCC2)cc1NC(=O)COc1ccccc1	55	2.1% (inactive)
OC(CN=c1sc2ccccc2n1CC(O)COc1ccccc1)COc1ccccc1 (stereo unspecified)	92	58.9% (active)
Cc1cccc(-n2c(SCC(N)=O)nc3c(c2=O)C2(CCCCC2)Cc2ccccc2-3)c1	62	49.9% (active)
Cc1nn(C)c(Oc2ccccc2)c1CCNS(=O)(=O)c1ccc(F)cc1	76	-0.4% (inactive)
O=C(N/N=C/c1ccc(OC(=O)c2ccccc2Cl)cc1)c1ccc(O)cc1	65	40.7% (active)
CC1(C)Cc2ccccc2-c2[nH]c(=S)[nH]c(=O)c21	53	0.3% (inactive)
CCCCCOC(=O)C1=C(C)Nc2nnnn2C1c1ccc(OC)c(OC)c1OC (stereo unspecified)	85	0.9% (inactive)
CCOC(=O)/C(=C\c1ccc([N+](=O)[O-])cc1)C(=O)c1cc(C(C)=O)c(Nc2ccccc2)s1	50	49.8% (active)
O=C(NC(=S)NC1CCS(=O)(=O)C1)c1cccc([N+](=O)[O-])c1 (stereo unspecified)	51	-0.4% (inactive)
CC(C)(C)OC(=O)NCCCCCNC(=O)c1[nH]cnc1C(=O)Nc1nccs1	56	2.3% (inactive)
CCCCCCSc1ccc(-c2nc3ccc(Cl)cn3c2NCc2ccccc2)cc1	65	-1.8% (inactive)

Structure (SMILES)	cell count [1] [cells]	activation [2]
CC(=O)N1C(C)c2ccccc2C(C)(C)CC12CCCCC2 (stereo unspecified)	51	0.8% (inactive)
CC(C)c1ccc(OCC(O)Cn2cnc3ccccc32)cc1 (stereo unspecified)	46	0.1% (inactive)
Cc1ccccc1OCc1nnc(SCC(=O)N2c3ccccc3Sc3ccc(Cl)cc32)o1	65	4.7% (inactive)
CCCCN1C(=O)c2ccc(C(=O)Nc3ccc(S(=O)(=O)N(C)C)cc3)cc2C1=O	77	3.1% (inactive)
O=C(O)c1cccc(NC(=O)c2cc(-c3cccc(Cl)c3)nc3ccccc23)c1	44	1.2% (inactive)
Cc1coc(C)c1C(=O)CC1(O)C(=O)N(C)c2ccc(Cl)cc21 (stereo unspecified)	91	-1% (inactive)
Cc1cc(N(C)C)cc(C)[n+]1[O-]	38	0.3% (inactive)
C=CCOc1ccc(/C=C2/C(=O)ON=C2C)cc1OCC	89	2.1% (inactive)
[O-][n+]1onc2c1CCc1[nH]c(-c3ccccc3)nc1-2	66	-0.8% (inactive)
CCCNC(=O)COc1coc(CN2CCN(Cc3ccccc3)CC2)cc1=O	51	0.5% (inactive)
COc1ccc(CNC(=O)CNC(=O)c2sc3ccccc3c2Cl)cc1OC	47	1.7% (inactive)
CC(C)Cn1c(N)c(C(=O)NCc2cccs2)c2nc3ccccc3nc21	78	41.7% (active)
NS(=O)(=O)c1ccc(CCNC(=O)c2ccc([N+](=O)[O-])cc2[N+](=O)[O-])cc1	46	-0.2% (inactive)
CC1=NNC(=O)C1CCC(=O)N/N=C\c1cccc(Cl)c1 (stereo unspecified)	94	-1% (inactive)
CC(=O)c1cnn(-c2cc(Oc3ccc(F)cc3)ncn2)c1C	34	-1.1% (inactive)
Clc1cccc(Cl)c1Cn1nnc(-c2cccs2)n1	79	4.8% (inactive)
CC(=O)N1c2ccc(S(=O)(=O)N3CCC(C(=O)NC4CCCCC4C)CC3)cc2CC1C (stereo unspecified)	45	2.5% (inactive)
CCS(=O)(=O)n1nc(-c2ccccc2)nc1SCc1ccccc1	92	6.4% (inactive)
CCOc1ccccc1NC(=O)Cn1nnc(C(=O)NCc2cccs2)c1N	61	1.8% (inactive)
CN(C)/C=C(/C(=O)c1ccc(F)cc1)S(=O)(=O)c1ccc(F)cc1	51	-0.1% (inactive)
COc1ccc(C)cc1S(=O)(=O)Nc1cc2c3c(c1)CCC(=O)N3CCC2	52	-1.6% (inactive)

Structure (SMILES)	cell count [1] [cells]	activation [2]
O=C(CCc1ccc(S(=O)(=O)N2CCOCC2)cc1)Nc1ccc2ccccc2c1	90	1.8% (inactive)
CC1=CCC2C(=O)N(c3cccc(C(=O)NC(C)c4ccccc4)c3)C(=O)C2C1 (stereo unspecified)	86	-1.2% (inactive)
CCOC(=O)Cn1c(=O)n(Cc2ccc(OC)cc2)c(=O)c2cccnc21	62	-0.6% (inactive)
N#CC1(NC(=O)COc2ccc3oc4ccccc4c3c2)CCCCC1	33	0.8% (inactive)
O=c1oc2ccccc2cc1-c1csc(Nc2ccc(O)cc2)n1	50	76.8% (active)
COc1ccnc(Oc2ccccc2)n1	45	3% (inactive)
O=C1CCC(CCC(=O)N2CCCC(C(=O)c3ccc(Cl)cc3)C2)=NN1 (stereo unspecified)	70	-0.5% (inactive)
Cc1c(NC(=O)CCC2CCCCC2)cc(C(=O)N2CCOCC2)cc1[N+](=O)[O-]	61	1.4% (inactive)
Nc1c(-c2ccc(F)cc2)cnc2ncnn12	91	-0.2% (inactive)
COc1ccccc1CN(C)c1nnnn1-c1ccccc1	50	1.1% (inactive)
CCC1(CC)Cc2ccccc2-c2nc(CCl)[nH]c(=O)c21	60	61.8% (active)
O=C(Nc1nnc(S(=O)(=O)N2CCCCCC2)s1)c1cccc(Br)c1	53	5% (inactive)
Cc1cc(C)cc(NC(=O)COc2coc(CN3CCN(c4ccccc4)CC3)cc2=O)c1	47	1.4% (inactive)
C=CCNc1nc(N)c([N+](=O)[O-])c(NC2CCCCC2)n1	87	5.1% (inactive)
CC(C)(C)C(=O)Nc1ccc(C(=O)N/N=C/c2ccccc2OC(=O)c2ccc(Cl)cc2Cl)cc1	48	0.7% (inactive)
COCC(C)n1c(C)cc(C(=O)CSc2cc(C)c3ccccc3n2)c1C (stereo unspecified)	54	5% (inactive)
CC(C)(C)OC(=O)CNC(=O)c1[nH]cnc1C(=O)N[C@@H](Cc1ccccc1)C(=O)OCc1ccccc1	87	15.2% (inactive)
COc1ccc(OC)c(S(=O)(=O)NCCC(C)C)c1	90	-0.7% (inactive)
CN1/C(=C\C(=O)c2oc3ccccc3c2N)C(C)(C)c2ccccc21	52	45.5% (active)
O=C(CCC1CCN(C(=O)c2cccc(Cl)c2F)CC1)Nc1ccccc1	63	0.6% (inactive)
CCCCOc1ccc(C(=O)NCC(=O)OCC(=O)c2c(N)n(C)c(=O)n(C)c2=O)cc1	49	-0.7% (inactive)
